# Source: the supplement of paper PMC10338343
# ± gives the standard deviation.
# Tests used:
# [1] = tested on: MILI (PIWIL2) piRISC loaded with L1MC piRNA (26 nt); assay: pre-steady-state target cleavage rate (min^-1); guide: L1MC piRNA 5'p-UAACUAAAUACUAUGCAAGCUGUAGG; higher = faster piRNA-guided slicing of the target
# How it was run: (§1)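 A transcribed, DNA-blocked target RNA library (0.1 nM) and 1 nM active affinity-purified piRISC bearing one synthetic guide were incubated in HEPES–potassium acetate buffer at 33 °C for 0–8 or 0–960 min, either with or without 500 nM GTSF1 partner protein. Uncleaved targets were sequenced, normalised to depth and to weakly complementary targets, and pooled over three trials, with k3 capped at 0.0001 min^-1. The pre-steady-state cleavage rate was derived with a burst-and-steady-state fit.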
# [2] = tested on: EfPiwi piRISC loaded with L1MC piRNA (26 nt); assay: pre-steady-state target cleavage rate (min^-1); auxiliary factor: 500 nM Ephydatia muelleri Gtsf1; guide: L1MC piRNA 5'p-UAACUAAAUACUAUGCAAGCUGUAGG; MIWI and MILI are mouse PIWI proteins and EfPiwi is from a freshwater sponge; tags in brackets are library labels; higher = faster piRNA-guided slicing of the target
# How it was run: as §1
# [3] = auxiliary factor: 500 nM mouse GTSF1
# [4] = auxiliary factor: none (no GTSF1)
sequence,measurement,setting,value
UCCUCCUACAGCUUGCAUAGUUUUUAGUUA,pre-steady-state target cleavage rate,[1]; [3],0.0632 ± 0.011
same,pre-steady-state target cleavage rate,[1]; [4],0.00455 ± 0.0023
same,pre-steady-state target cleavage rate,[2],0.00894 ± 0.003
UCCUGGUACAGCUUAGCAUAGUAUUUAGUUA,pre-steady-state target cleavage rate,[1]; [3],0.296 ± 0.018
same,pre-steady-state target cleavage rate,[1]; [4],0.0164 ± 0.0045
same,pre-steady-state target cleavage rate,[2],0.0188 ± 0.0058
UCCUGGUACAGCUUGCAUAGUAUAAAGUUA,pre-steady-state target cleavage rate,[1]; [3],0.193 ± 0.046
same,pre-steady-state target cleavage rate,[1]; [4],0.00524 ± 0.0029
same,pre-steady-state target cleavage rate,[2],0.00482 ± 0.0022
UCCUGGAACUGCUUGGAUAGUAUUUAGUUA,pre-steady-state target cleavage rate,[1]; [3],0.222 ± 0.013
same,pre-steady-state target cleavage rate,[1]; [4],0.0109 ± 0.0023
same,pre-steady-state target cleavage rate,[2],0.0527 ± 0.014
UCCUCAUACAGCUUGCAUAGUAUUUAGUUA,pre-steady-state target cleavage rate,[1]; [3],0.319 ± 0.015
same,pre-steady-state target cleavage rate,[1]; [4],0.0105 ± 0.0029
same,pre-steady-state target cleavage rate,[2],0.234 ± 0.064
UCCUGGUACAGCUUGCUUACUAUUUAGUUA,pre-steady-state target cleavage rate,[1]; [3],0.0679 ± 0.012
same,pre-steady-state target cleavage rate,[1]; [4],0.00375 ± 0.0027
same,pre-steady-state target cleavage rate,[2],0.00704 ± 0.0031
UCCUGCUACGGCUUGCAUAGUAUUUAGUUA,pre-steady-state target cleavage rate,[1]; [3],0.276 ± 0.021
same,pre-steady-state target cleavage rate,[1]; [4],0.00977 ± 0.0025
same,pre-steady-state target cleavage rate,[2],0.00972 ± 0.0027
UCCUCCUCAGCUUGCAUAGUAUUUAGUUA,pre-steady-state target cleavage rate,[1]; [3],0.258 ± 0.015
same,pre-steady-state target cleavage rate,[1]; [4],0.00784 ± 0.0019
same,pre-steady-state target cleavage rate,[2],0.0735 ± 0.017
UCCUGGUACAGCUUGCAUAGAAUUUAGUUA,pre-steady-state target cleavage rate,[1]; [3],0.229 ± 0.08
same,pre-steady-state target cleavage rate,[2],0.00314 ± 0.0023
UCCUCCUACAGCUUGCAUAGUCAUUUAGUUA,pre-steady-state target cleavage rate,[1]; [3],0.0182 ± 0.0076
same,pre-steady-state target cleavage rate,[1]; [4],0.00422 ± 0.0022
same,pre-steady-state target cleavage rate,[2],0.00268 ± 0.0025
UCCUGCUACAGCUUGCAUAGAAUUAAGUUA,pre-steady-state target cleavage rate,[1]; [3],0.048 ± 0.012
same,pre-steady-state target cleavage rate,[2],0.00288 ± 0.0022
UCCUCCUACAGCUUGCAUAGUUAAUAGUAA,pre-steady-state target cleavage rate,[1]; [3],0.0122 ± 0.0056
same,pre-steady-state target cleavage rate,[2],0.00511 ± 0.003
UCCUGGUACAGCUUGCAUAGUAUUCAGUUA,pre-steady-state target cleavage rate,[1]; [3],0.058 ± 0.017
same,pre-steady-state target cleavage rate,[2],0.00472 ± 0.0022
UCCUCCUUGAGCUUGCAUAGUAUUUAGUAA,pre-steady-state target cleavage rate,[1]; [3],0.217 ± 0.025
same,pre-steady-state target cleavage rate,[1]; [4],0.00389 ± 0.0017
same,pre-steady-state target cleavage rate,[2],0.00719 ± 0.0026
UCCUGGUACAGCUCUGCAUAGUAUUUAGUUA,pre-steady-state target cleavage rate,[1]; [3],0.243 ± 0.018
same,pre-steady-state target cleavage rate,[1]; [4],0.00792 ± 0.0029
same,pre-steady-state target cleavage rate,[2],0.0139 ± 0.0042
UCCUGGAACAGCCUUGCAUAGUAUUUAGUUA,pre-steady-state target cleavage rate,[1]; [3],0.225 ± 0.019
same,pre-steady-state target cleavage rate,[1]; [4],0.00974 ± 0.003
same,pre-steady-state target cleavage rate,[2],0.0147 ± 0.0046
UCCUGCAACAGCUUCCAUAGUAUUUAGUUA,pre-steady-state target cleavage rate,[1]; [3],0.112 ± 0.03
same,pre-steady-state target cleavage rate,[2],0.00273 ± 0.0014
UCCUCCUACCGCUUGCAUAGUAUUUAGUUA,pre-steady-state target cleavage rate,[1]; [3],0.305 ± 0.015
same,pre-steady-state target cleavage rate,[1]; [4],0.0125 ± 0.003
same,pre-steady-state target cleavage rate,[2],0.0865 ± 0.023
